Experimental data as given in PubChem BioAssay AID1030 (National Center for Advancing Translational Sciences (NCATS), 2008).
The campaign covered roughly 220,000 compounds. About 16,000 (7.3%) were called active. Entries that show only a call come without a potency. Roughly 25% stayed inconclusive and do not appear here. For the sample, actives were picked, then their nearest neighbours and some compounds at random. Values without a mark were called inactive. The call rests on the fitted dose curve; in most records, active means well fitted inhibition curve with a large enough effect (not every such curve was filed as active); inconclusive means small, poorly fitted or top-dose-only effect, or another doubt; inactive means no such curve, though single readings can be large or run the other way.

Target: Aldehyde dehydrogenase 1A1 (Homo sapiens) (UniProt P00352)
Assay: qHTS Assay for Inhibitors of Aldehyde Dehydrogenase 1 (ALDH1A1)
Conditions: Purified ALDH1A1, NADH fluorescence, propionaldehyde substrate; series mostly up to 75.3 µM
Potency means the concentration at half of the fitted maximal effect.

Sequence of Aldehyde dehydrogenase 1A1 (Homo sapiens) (P00352 whole entry, looked up): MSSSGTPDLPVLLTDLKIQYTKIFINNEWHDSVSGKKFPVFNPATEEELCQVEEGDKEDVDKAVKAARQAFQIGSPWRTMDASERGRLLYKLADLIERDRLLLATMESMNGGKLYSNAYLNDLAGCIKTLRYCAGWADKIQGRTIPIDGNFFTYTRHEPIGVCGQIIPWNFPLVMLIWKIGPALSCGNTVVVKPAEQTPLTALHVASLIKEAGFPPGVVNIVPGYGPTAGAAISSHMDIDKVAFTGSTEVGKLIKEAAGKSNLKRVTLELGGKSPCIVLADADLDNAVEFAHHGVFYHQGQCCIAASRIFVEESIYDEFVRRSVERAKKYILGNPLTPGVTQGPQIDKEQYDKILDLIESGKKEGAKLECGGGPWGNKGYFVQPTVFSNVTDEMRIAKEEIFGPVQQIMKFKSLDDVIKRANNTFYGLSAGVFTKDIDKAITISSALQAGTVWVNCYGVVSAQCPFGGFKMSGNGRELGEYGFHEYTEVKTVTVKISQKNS

Row | SMILES | Potency | activity, negative = inhibition
1 | CC1=C(C)C(=O)OC(C(C)C2CCC3C4CC=C5CC(OC6OC(COC7OC(CO)C(O)C(O)C7O)C(O)C(O)C6O)CC(O)C5(C)C4CCC23C)C1 (configuration not stated) | inactive | 
2 | Cc1ccc(Nc2nc(-c3sc(NC(=O)c4ccccc4)nc3C)cs2)cc1 | 20 µM (active) | 
3 | C/C(=C\c1ccco1)CN1CCC(N2CCC(C(=O)N3CCOCC3)CC2)CC1 | inactive | 
4 | O=C(C1CCN(C2CCN(Cc3ccc4cc(F)ccc4n3)CC2)CC1)N1CCCC1 | inactive | 
5 | O=C(CN1C(=O)c2ccccc2S1(=O)=O)N1CCc2ccccc21 | inactive | 
6 | Cc1cc(CO)nn1-c1ccc([N+](=O)[O-])cc1 | inactive | 
7 | CCC(C(=O)OCC(=O)Nc1ccccc1-c1ccccc1)c1ccccc1 (configuration not stated) | inactive | 
8 | Cn1cnnc1SCc1nnc(-c2ccccc2Br)o1 | inactive | 
9 | COc1ccc(C(=O)NC(=S)Nc2ccc(N3CCCC3)cc2)cc1OC | 3.55 µM (active) | 
10 | Cc1c(O)c(Br)c(C)c(O)c1Br (tested in a mixture with another compound) | 1.12 µM (active) | 
11 | Cc1c(O)cc(O)c2c(=O)c(-c3ccc(O)cc3)coc12 | 25.1 µM (active) | 
12 | COC(=O)CCCC1=CC2=CC(=O)C(C)(OC(=O)c3cccs3)C(=O)C2=CN1c1cccc(C#N)c1 (configuration not stated) |  | 1.29% [at 13.5 µM]
13 | FC(F)(F)c1cccc(-c2nc(COc3ccc(Cl)cc3Cl)no2)c1 | inactive | 
14 | CNC(=O)COc1ccc(S(=O)(=O)Nc2ccccc2)cc1 | inactive | 
15 | COc1ccc(NC(=O)c2cc3nc(-c4ccccc4)cc(C)n3n2)cc1OC | inactive | 
16 | N#C/C(=C\c1ccc(-c2cccc([N+](=O)[O-])c2)o1)C(=O)NCCN1CCOCC1 | 25.1 µM (active) | 
17 | COc1ccc(-c2nc3cc([N+](=O)[O-])ccc3o2)cc1OC | inactive | 
18 | CCC(C)(C)NC(=O)CN(C(=O)C(=O)Nc1ccc2c(c1)OCCO2)C(C)(C)CC | inactive | 
19 | COC(=O)c1cc2c(ccn2C)n1C | inactive | 
20 | CC(=O)c1ccc(NC(=S)N(Cc2ccccc2)C(C)C2CC2)cc1 (configuration not stated) | inactive | 
21 | CC(=O)Nc1sc2c(c1C(c1cccc(F)c1)N1CCN(CCO)CC1)CCCC2 (configuration not stated) | inactive | 
22 | COc1ccc(OCC(=O)Nc2nnc(-c3ccco3)s2)cc1 | 22.4 µM (active) | 
23 | CCOC(=O)C(C)n1nc(-c2ccccc2)c2ccccc2c1=O (configuration not stated) | inactive | 

Row | SMILES | Potency | activity, negative = inhibition
24 | C/C(N)=C(/C#N)C(=O)COC(=O)c1cc(-c2ccccc2)nc2ccc(Br)cc12 | inactive | 
25 | O=C(C1CCCN1S(=O)(=O)c1ccc(Br)cc1)N1CCOCC1 (configuration not stated) | inactive | 
26 | C=C(C)c1cccc(C(C)(C)NC(=O)NCCN(CC)CC)c1 | inactive | 
27 | COc1ccc(/C(C)=N/NC(=O)CCC(=O)Nc2ccc(Cl)cc2Cl)c(OC)c1 | inactive | 
28 | O=C(NC(=S)Nc1ccc(S(=O)(=O)Nc2ncccn2)cc1)c1cccc(Br)c1 | 10 µM (active) | 
29 | Nc1ccc(SCCN2C(=O)c3ccccc3C2=O)cc1 | inactive | 
30 | CN(C)S(=O)(=O)c1cc(NC(=O)CN2C(=O)NC3(CCCc4ccccc43)C2=O)ccc1Cl (configuration not stated) | 12.6 µM (active) | 
31 | CC(C)NC(=O)c1ccc(Cl)cc1Cl | inactive | 
32 | CCOC(=O)C1CCN(C(=O)c2ccccc2N(C)S(=O)(=O)c2ccccc2)CC1 | inactive | 
33 | Cc1ccc(S(=O)(=O)N2CCC(C(=O)N[C@@H](C)C(=O)NCCc3ccccc3)CC2)cc1 | inactive | 
34 | Cc1ccc(C)c(NC(=O)CCC(=O)N/N=C2/CC(=O)CC(C)(C)C2)c1 | inactive | 
35 | CC(=O)c1ccc(-c2nnc(CCC(=O)N(C)Cc3cnc4ccccn34)o2)s1 | inactive | 
36 | CCc1nnc(NC(=O)c2sc3nc(C)cc(COC)c3c2N)s1 | inactive | 
37 | CCn1cc(C(=O)N2CCN(C3CCCCC3)CC2)c2cc(OC)c(OC)cc2c1=O | inactive | 
38 | CCOC(=O)COc1ccc([N+](=O)[O-])cc1 | inactive | 
39 | Cc1cc(C)nc(N/N=C/c2c(C)oc3ccccc23)n1 | inactive | 
40 | Cc1cn(C)c(=O)n(C)c1=O | inactive | 
41 | O=S(=O)(Nc1ccc(Oc2ncccn2)c(Cl)c1)c1ccc(F)cc1 | 10 µM (active) | 
42 | CC(CO)NCC12CC3CC(CC(C3)C1)C2 (configuration not stated) | inactive | 
43 | Cc1onc(-c2c(Cl)cccc2Cl)c1C(=O)NNC(=O)c1c(-c2c(Cl)cccc2Cl)noc1C | inactive | 
44 | C=CCOC(=O)C1=C[C@@H](c2ccccc2)C[C@@H](OCc2ccc(CO)cc2)O1 | 10 µM (active) | 
45 | O=c1c2cc3c(=O)n(CC4CCCO4)c(=O)c3cc2c(=O)n1CC1CCCO1 (configuration not stated) | 0.316 µM (active) | 
46 | S=C(NCc1cccnc1)Nc1ccc(Cl)cc1Cl | inactive | 

Row | SMILES | Potency | activity, negative = inhibition
47 | CN(C)S(=O)(=O)c1ccc2oc(SCC(=O)Nc3ccccc3F)nc2c1 | inactive | 
48 | CCOC(=O)c1cc2c(=O)[nH]c(C(Cl)(Cl)Cl)nc2o1 | inactive | 
49 | CCCCCC(=O)Nc1ccc(C(=O)N/N=C/c2ccc([N+](=O)[O-])cc2)cc1 | inactive | 
50 | Cn1c2c(c(=O)n(C)c1=O)C1c3ccccc3OCC1C(C)(C)O2 (configuration not stated) | 28.2 µM (active) | 
51 | CN(C)/C=C(/C(=O)c1ccccc1)S(=O)(=O)c1ccc(Cl)cc1 | inactive | 
52 | COc1ccccc1CNC(=O)COc1ccc(C)nc1[N+](=O)[O-] | inactive | 
53 | O=C(Nc1ccccc1N1CCN(c2ccccc2)CC1)c1cccc(F)c1 | inactive | 
54 | COC(=O)CSc1nccc(-c2cccs2)n1 | inactive | 
55 | OCCC1CN(Cc2cccc(OC3CCCC3)c2)CCN1Cc1ccsc1 (configuration not stated) | inactive | 
56 | Cc1ccc(-c2c[n+](=O)c3c(n2[O-])CCC3)cc1 | inactive | 
57 | O=C(c1ccccc1)c1ccc(OC(=O)N2CCCC2)cc1 | inactive | 
58 | CC(C)CC(=O)NC(=S)Nc1ccc(F)cc1F | inactive | 
59 | O=C(NCc1ccc(Cl)cc1)c1cc(=O)nc2sc(-c3ccccc3)nn12 | 5.01 µM (active) | 
60 | CC1CCCCC1NC(=O)CO/N=C/c1ccc(OC(F)F)cc1 (configuration not stated) | inactive | 
61 | CCOC(=O)CSc1ccccn1 | inactive | 
62 | Cc1ccnc(N)c1 | inactive | 
63 | CC1(C)Oc2ccc3ccc(=O)oc3c2/C(=C/NCCO)C1=O | 25.1 µM (active) | 
64 | COc1c2c(cc3occ(-c4ccc5c(c4)OCO5)c(=O)c13)OC(C)(C)C=C2 | 14.1 µM (active) | 
65 | CN(CC(=O)Nc1ccc(S(=O)(=O)N2CCCC2)cc1)Cc1ccc(Cl)c(Cl)c1 | 20 µM (active) | 
66 | O=C(Cn1cnc([N+](=O)[O-])n1)NCCc1ccccc1 | inactive | 
67 | O=C(CSc1nnc(-c2cccnc2)n1Cc1ccco1)c1ccc(Cl)cc1 | inactive | 
